In all, about 81,000 sequences were measured (“one-hybrid fitness for binding NBS DNA”: median about -0.1, highest 2% from about 0.36 on). For the sample, the highest values were picked, then their nearest neighbours and some sequences at random.

B1: Caulobacter ParB omega fusion; a variant is named by its letters at X, in order, B8GW30 (parent)
chain: MESVVVGEPGMSEGRRGLGRGLSALLGEVDAAPAQAPGEQLGGSREAPIEILQRNPDQPRRTFREEDLEDLSNSIREKGVLQPILVRPSPDTAGEYQIVAGERAWRAAQRAGLKTVPIMVRELDDLAVLEIGIIENVQRADLNVLEEALSYKVLMEKFERTQENIAQTIGKSXSHVANXMRLLXLPDEVQSYLVSGELTAXHARAIAAAADPVALAKQIIEGGLSVRETEALARKAPNLSAGKSKGGRPPRVKDTDTQALESDLSSVLGLDVSIDHRGSTGTLTITYATLEQLDDLCNRLTRGI

In this test the parent is B1. As to the kind of experiment: one-hybrid fitness for binding NBS DNA (the Noc-binding site; scaled: cognate 1, non-cognate 0); higher = stronger binding. The following applies: with NBS DNA site. An outline of the steps:
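Selection: bacterial one-hybrid in E. coli USO, HIS3 reporter with the site 19 bp from the promoter, 48 hours at 37°C on M9-minus-histidine plus 0.1 mM IPTG and 5 mM 3-AT. Libraries were Caulobacter ParB with four randomised specificity codons, sequenced on Illumina before and after selection. Fitness is the rescaled log change in variant-to-wild-type read ratio, anchored to the cognate and non-cognate sites.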
On to HFFR, for which the “one-hybrid fitness for binding NBS DNA” value is no more than 0.2.
The figure for RCTP is no more than 0.2; for EWRC it is no more than 0.2; for YVHE it is no more than 0.2.
Under VDSG stands no more than 0.2; under HSAM, no more than 0.2.
Under VVYR stands no more than 0.2; under RMAS, 0.405.
For RSAW, the “one-hybrid fitness for binding NBS DNA” value is no more than 0.2.
The figure for RMAH is no more than 0.2; for RSAD it is no more than 0.2.
The figure for RMAN is no more than 0.2.
The figure for RCAW is 0.431.
On to RSAS, for which the “one-hybrid fitness for binding NBS DNA” value turned out to be 0.424.
Under RTAP stands no more than 0.2; under RSAP, no more than 0.2; under RTAS, 0.454.
For RPAW, the “one-hybrid fitness for binding NBS DNA” value is no more than 0.2.
The figure for RTAD is no more than 0.2.
In the case of SWHQ, the “one-hybrid fitness for binding NBS DNA” value was no more than 0.2.
Under IRHW stands no more than 0.2; under EMAM, no more than 0.2.
Under DYQG stands no more than 0.2.
Turning to TGTL, the “one-hybrid fitness for binding NBS DNA” value is no more than 0.2.
The figure for WNAL is no more than 0.2; for RPAS it is no more than 0.2.
Turning to RAAH, the “one-hybrid fitness for binding NBS DNA” value was no more than 0.2.
Under RHAP stands no more than 0.2; under RAAD, no more than 0.2.
As for RLAP, the “one-hybrid fitness for binding NBS DNA” value is no more than 0.2.
On to RHAN, for which the “one-hybrid fitness for binding NBS DNA” value is no more than 0.2.
Under RLAS stands 0.383; under RCAS, 0.476; under RLAH, no more than 0.2.
The figure for RAAS is 0.368; for RHAS it is 0.433; for RIAS it is 0.345.
The figure for TIIA is no more than 0.2.
Consider APSV, for which the “one-hybrid fitness for binding NBS DNA” value was no more than 0.2.
As for HMQC, the “one-hybrid fitness for binding NBS DNA” value was no more than 0.2.
The figure for LRDK is no more than 0.2.
Turning to SENT, the “one-hybrid fitness for binding NBS DNA” value was no more than 0.2.
The figure for LQVS is no more than 0.2.
For the variant PPFG, the “one-hybrid fitness for binding NBS DNA” value was no more than 0.2.
Under RSHK stands no more than 0.2; under QQTT, 0.464; under QQTD, no more than 0.2.
As for QQTS, the “one-hybrid fitness for binding NBS DNA” value was determined as 0.433.
Under QQTR stands 0.648; under QQTF, no more than 0.2; under QQTP, no more than 0.2.
The figure for QQTN is no more than 0.2; for QQTH it is 0.264; for QQTC it is no more than 0.2.
The figure for WSIE is no more than 0.2.
GCAR: the “one-hybrid fitness for binding NBS DNA” value is no more than 0.2.
Under RQSC stands no more than 0.2; under YATR, no more than 0.2.
The figure for SEFT is no more than 0.2; for STWN it is no more than 0.2.
Under SNPF stands no more than 0.2; under LHCS, no more than 0.2.
Consider CNGF, for which the “one-hybrid fitness for binding NBS DNA” value was no more than 0.2.
As to FEEV, the “one-hybrid fitness for binding NBS DNA” value was no more than 0.2.
The figure for LQET is no more than 0.2; for RADS it is no more than 0.2; for RAWS it is 0.262.
Under RANS stands 0.484; under RARN, no more than 0.2; under RAIS, no more than 0.2.
Under RAYS stands 0.423; under RANH, no more than 0.2.
Turning to RARH, the “one-hybrid fitness for binding NBS DNA” value was found to be 0.306.
On to RARS, for which the “one-hybrid fitness for binding NBS DNA” value came out at 0.564.
On to DPHT, for which the “one-hybrid fitness for binding NBS DNA” value was no more than 0.2.
The figure for NPRM is no more than 0.2.
The figure for HYCF is no more than 0.2; for GLER it is no more than 0.2; for NTPI it is no more than 0.2.
Under RRQS stands 0.69; under RCQG, no more than 0.2; under RRQN, 0.322.
As to RRQH, the “one-hybrid fitness for binding NBS DNA” value stood at 0.447.
Under RRQD stands no more than 0.2.
As for RRQP, the “one-hybrid fitness for binding NBS DNA” value is no more than 0.2.
Consider RCQH, for which the “one-hybrid fitness for binding NBS DNA” value came out at 0.228.
With RSQG, the “one-hybrid fitness for binding NBS DNA” value is no more than 0.2.
The figure for RRQG is 0.377; for PGAA it is no more than 0.2; for NLQS it is no more than 0.2.
Under HATK stands no more than 0.2.
Turning to WPRM, the “one-hybrid fitness for binding NBS DNA” value is no more than 0.2.
The figure for LVQN is no more than 0.2; for DLGR it is no more than 0.2.
Under GFTS stands no more than 0.2.
Consider QYVP, for which the “one-hybrid fitness for binding NBS DNA” value was no more than 0.2.
Under QYVN stands no more than 0.2; under QYVR, 0.381.
On to NYKR, for which the “one-hybrid fitness for binding NBS DNA” value is no more than 0.2.
The figure for QYKR is 0.99.
The figure for EYKR is no more than 0.2; for KYYF it is no more than 0.2.
With SYTG, the “one-hybrid fitness for binding NBS DNA” value was no more than 0.2.
Under PAEC stands no more than 0.2.
As for TFLC, the “one-hybrid fitness for binding NBS DNA” value was no more than 0.2.
As to RTGH, the “one-hybrid fitness for binding NBS DNA” value is 0.271.
RTIR: the “one-hybrid fitness for binding NBS DNA” value stood at 0.354.
The figure for RTRD is no more than 0.2; for RTYR it is 0.522.
The figure for RPWR is no more than 0.2.
Under RTGR stands 0.622; under RTGP, no more than 0.2.
Regarding RSWR, the “one-hybrid fitness for binding NBS DNA” value came out at 0.27.
The figure for RTPR is 0.208; for RCWR it is 0.405; for RTER it is 0.262.
Turning to RTRR, the “one-hybrid fitness for binding NBS DNA” value was 0.818.
The figure for WHGR is no more than 0.2; for SVYC it is no more than 0.2; for DNYS it is no more than 0.2.
The figure for AQDG is no more than 0.2.
Under RTSR stands 0.576; under RTSC, no more than 0.2; under RTNP, no more than 0.2.
For RTHR, the “one-hybrid fitness for binding NBS DNA” value is 0.631.
Under RTCN stands no more than 0.2; under RTSF, no more than 0.2.
RTDR: the “one-hybrid fitness for binding NBS DNA” value is 0.282.
The figure for RTNR is 0.744; for RTCD it is no more than 0.2.
The figure for RTCR is 0.53; for RTHG it is no more than 0.2; for RTHM it is no more than 0.2.
Under MTRH stands no more than 0.2.
As to GPMF, the “one-hybrid fitness for binding NBS DNA” value was no more than 0.2.
Under VYNT stands no more than 0.2; under NQFD, no more than 0.2.
In the case of GLEG, the “one-hybrid fitness for binding NBS DNA” value was no more than 0.2.
Under DQKV stands no more than 0.2.
As to ATVV, the “one-hybrid fitness for binding NBS DNA” value was no more than 0.2.
For the variant THMM, the “one-hybrid fitness for binding NBS DNA” value was no more than 0.2.
Under RTWR stands 0.404.
Under RTWP stands no more than 0.2; under RTQR, 0.575; under RTLH, no more than 0.2.
Under RTWD stands no more than 0.2; under RTQN, no more than 0.2.
As to RTLR, the “one-hybrid fitness for binding NBS DNA” value is 0.461.
As to RTLQ, the “one-hybrid fitness for binding NBS DNA” value was no more than 0.2.
The figure for RTQP is no more than 0.2; for QGED it is no more than 0.2.
Under DAQE stands no more than 0.2; under GQLV, no more than 0.2; under RKFT, 0.437.
The figure for RSFT is no more than 0.2.
For RPFT, the “one-hybrid fitness for binding NBS DNA” value is no more than 0.2.
With RKAT, the “one-hybrid fitness for binding NBS DNA” value worked out at 0.643.
Under RKAK stands no more than 0.2.

Source of the values: a collection of fitness landscapes (doi:10.1016/j.celrep.2020.107928).
